Here are results for 10 compounds from PubChem BioAssay.

Experiment [1] is described as follows: inhibitors of TNFa-induced NFkB p65 translocation, primary screen, imaging, HUVEC, MLSMR starter and 10KST1 sets (AID 438;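 active means inhibition above 20% together with a positive visual image hit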;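 further: compound added about 3h40 before a 20 min TNFalpha stimulation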;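 on inhibition: signal is the nuclear over cytoplasmic p65 intensity ratio per well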). Particulars: HUVEC TNFa-induced p65 nuclear translocation; cell count: measured here: nuclei count (cytotoxicity indicator), at 2.08 µM; inhibition: at 2 µM, stronger effect = higher value, 0% TNFa-plus-vehicle, 100% no-TNFa wells.
Experiment [2] is described as follows: inhibitors of mutant huntingtin aggregation, primary screen, imaging, exon1htt(103Q)mCFP cells, high-content imaging (AID 483;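 active means visual image review flags a hit and inhibition of aggregation exceeds 20%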;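 further: compound exposure lasted 3 days before fixation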;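 on nuclei count: percent of the per-plate median nuclei count of sample wells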). Particulars: exon1htt(103Q)mCFP cell line, aggregate imaging, at 2 µM; inhibition of aggregation: stronger effect = higher value; nuclei count: measured here: cell count, toxicity.
A short description of experiment [3]: inhibitors of E-selectin induction by TNFa, primary screen, imaging, HUVEC, immunofluorescence, MLSMR starter and 10KST1 sets (AID 487;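 active means visually confirmed hit in the image check and inhibition above 20%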;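 on inhibition: signal is fraction of cell area covered by stained E-selectin grains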;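 on nuclei count: 100% = median nuclei count of all wells on the same plate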). Particulars: HUVEC TNFalpha-induced E-selectin immunofluorescence imaging, at 2 µM; inhibition: stronger effect = higher value; nuclei count: measured here: cell number, toxicity.
Experiment [4] has as its target Voltage-gated potassium channel subunit beta-2 (Rattus norvegicus) (UniProt P62483). Description: KvBeta enzyme negative modulators, primary screen, biochemical, NADPH fluorescence (AID 622;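 active means fluorescence slope higher than the sample average by over 3 SD, cut at about -0.22 in these data, passing the limit was not always enough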;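 further: slope of raw intensity against log time taken from 70 to 1610 s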). Particulars: recombinant KvBeta, 4-cyanobenzaldehyde reduction, at 10 µM, stronger effect = higher value.
The target is the same in experiment [5]. Description: KvBeta positive modulators, primary screen, biochemical, NADPH fluorescence (AID 623;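 active means NADPH fluorescence slope more negative than the mean of all samples by about 3 SD, 99.7% confidence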;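 further: fluorescence intensity change per second fitted from 20 to 320 s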). To be noted: Recombinant KvBeta, NADPH fluorescence decrease slope, 10 min; at 10 µM; stronger effect = lower value.
Experiment [6] has as its target Muscarinic acetylcholine receptor M4 (Homo sapiens) (UniProt P08173). Description: compounds altering M4/GIRK thallium flux, either direction, primary screen, M4 allosteric agonist project, cell-based, HEK293 M4/GIRK, BTC-AM (AID 625;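 active means fluorescence slope after compound addition differing from the mean of all tested samples at 99.7% confidence, mostly higher but some lower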;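 further: thallium influx through GIRK channels coupled to M4 in HEK293 cells with BTC-AM dye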). Particulars: at 10 µM, actives lie on both sides.
Experiment [7] is described as follows: inhibitors of Chlamydomonas gravitaxis, primary screen, whole organism, Chlamydomonas reinhardtii, WT vs cilia-less mutant, absorbance, 96-well (AID 463189).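 Further: 0% = wild type cc124 cells in DMSO and 100% = ciliumless bld1 mutant cells.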 Particulars: OD600 absorbance, 2 days, at 10 µM, stronger effect = higher value.
Experiment [8] in a line: inhibitors of Sendai virus-induced IRF3 signaling, primary screen, TLR/RLR signaling modifier project, cell-based, Sendai virus stimulus, luciferase, 10K MLSCN set (AID 602276;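 active means inhibition at or above 50% at 10 µM; inactive means inhibition below 50%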;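 further: firefly luciferase from ISG56 promoter only with Renilla not read in this screen; 0% = Sendai virus plus DMSO and 100% = medium plus DMSO without virus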). To be noted: HEK293 RL24 IRF3 luciferase reporter, at 10 µM, stronger effect = higher value.
A short description of experiment [9]: inhibitors of poly I:C-induced TLR3 signaling, primary screen, cell-based, poly I:C stimulus, luciferase, 10K MLSCN set (AID 602277;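 active means inhibition of the reporter signal at or above 50%; inactive means inhibition below 50%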). To be noted: HEK293-TLR3 RL24 IRF3 luciferase reporter, at 10 µM, stronger effect = higher value.
The nature of experiment [10]: DUSP6 inhibitors restoring Erk phosphorylation by chemical complementation, primary imaging in DUSP6-transfected HeLa (AID 609;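 active means compounds giving at least 50% inhibition in the cell-based MKP-3 phosphatase rescue imaging test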;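 on inhibition: phospho-Erk level distribution per well compared with pooled transfected vehicle control wells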). Particulars: HeLa MKP-3 transfected, phospho-Erk imaging KS statistic, at 10 µM, cells stimulated with TPA for 15 min.
Experiment [11] concerns the target Dual specificity protein phosphatase 6 (Homo sapiens) (UniProt Q16828). Described as above. Particulars: HeLa MKP-3 transfected, phospho-Erk imaging KS statistic; at 10 µM; stronger effect = higher value; cells stimulated with TPA for 15 min.
Experiment [12] is described as follows: inhibitors of larval lipid processing in zebrafish, primary screen, whole organism, PED6 fluorescence, gall bladder and intestine (AID 686;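 active means a full or partial loss of lipid-probe fluorescence in the fish gall bladder, intestine or both, judged by eye; inactive means no fluorescence loss, or compound toxic to the fish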;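 further: larvae 5 to 7 days old with five fish per well; signal comes from phospholipase A2 cleavage of quenched PED6 carried via bile; overnight exposure to compound and PED6 before scoring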). Particulars: Zebrafish larvae PED6 lipid processing, fluorescence scoring; screened at 20 µM (by protocol).
Experiment [13] concerns the target Alpha-2C adrenergic receptor (Homo sapiens) (UniProt P18825). Description: modulators of alpha2C/GIRK thallium flux, primary screen, cell-based, HEK293 alpha2C/GIRK1/2 (AID 624;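 active means fluorescence slope after compound addition differing from the mean of all screened samples at 99.7% confidence, in either direction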;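 further: slope of fluorescence ratio to pre-addition baseline per second over 15 to 24 s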). Particulars: thallium flux BTC fluorescence, at 10 µM, actives lie on both sides.
Setting [14] is: measured here: cell density z-score.
Where [15] appears, read: measured here: nuclear c-Myc green intensity z-score.
[16] abbreviates: measured here: nuclear pErk red intensity z-score, stronger effect = higher value.

Values joined by “and” are separate entries in the source; they are usually repeats but may differ in a detail not shown here. Equal entries are not always repeated. Active and inactive are the calls of the source.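 How the source made its calls, unless noted: active means inhibition at or above 50% relative to wild type and mutant plate controls; inactive means inhibition below 50%.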

Voltage-gated potassium channel subunit beta-2 (Rattus norvegicus), sequence (P62483 whole entry, looked up): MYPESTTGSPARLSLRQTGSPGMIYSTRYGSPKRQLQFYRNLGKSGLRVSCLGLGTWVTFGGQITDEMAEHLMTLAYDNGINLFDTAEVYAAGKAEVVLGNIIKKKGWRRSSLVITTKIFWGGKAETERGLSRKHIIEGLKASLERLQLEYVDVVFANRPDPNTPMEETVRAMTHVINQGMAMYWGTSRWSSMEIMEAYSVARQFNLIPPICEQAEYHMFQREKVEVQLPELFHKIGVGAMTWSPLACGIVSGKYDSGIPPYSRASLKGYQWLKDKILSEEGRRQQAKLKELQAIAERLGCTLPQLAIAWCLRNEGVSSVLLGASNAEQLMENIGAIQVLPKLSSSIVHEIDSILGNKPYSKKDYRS
Alpha-2C adrenergic receptor (Homo sapiens), sequence (P18825 whole entry, looked up): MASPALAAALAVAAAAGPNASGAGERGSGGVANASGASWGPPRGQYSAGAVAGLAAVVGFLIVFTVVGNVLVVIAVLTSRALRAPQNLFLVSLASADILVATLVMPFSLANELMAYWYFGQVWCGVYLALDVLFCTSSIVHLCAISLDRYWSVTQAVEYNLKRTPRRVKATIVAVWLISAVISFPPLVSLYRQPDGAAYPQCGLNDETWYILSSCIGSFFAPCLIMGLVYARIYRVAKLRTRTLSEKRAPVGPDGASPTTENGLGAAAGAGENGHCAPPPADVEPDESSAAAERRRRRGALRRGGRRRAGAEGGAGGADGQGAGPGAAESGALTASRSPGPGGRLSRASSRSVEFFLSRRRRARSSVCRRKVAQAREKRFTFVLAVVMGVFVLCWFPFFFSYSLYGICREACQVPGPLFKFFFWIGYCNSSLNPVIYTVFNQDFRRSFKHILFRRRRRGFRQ
Muscarinic acetylcholine receptor M4 (Homo sapiens), sequence (P08173 whole entry, looked up): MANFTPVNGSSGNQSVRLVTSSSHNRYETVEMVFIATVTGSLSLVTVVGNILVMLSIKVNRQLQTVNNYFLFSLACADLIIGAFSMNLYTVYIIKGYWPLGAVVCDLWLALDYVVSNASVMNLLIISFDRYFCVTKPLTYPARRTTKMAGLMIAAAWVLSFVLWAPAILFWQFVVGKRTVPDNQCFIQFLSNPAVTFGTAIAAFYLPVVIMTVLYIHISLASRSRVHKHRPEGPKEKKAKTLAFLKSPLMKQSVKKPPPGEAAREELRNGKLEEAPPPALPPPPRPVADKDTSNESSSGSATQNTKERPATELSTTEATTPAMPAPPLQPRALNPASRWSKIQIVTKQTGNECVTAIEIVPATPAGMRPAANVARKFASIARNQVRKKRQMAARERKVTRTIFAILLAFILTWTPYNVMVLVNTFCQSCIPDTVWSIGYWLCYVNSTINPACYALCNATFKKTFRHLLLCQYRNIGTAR
Dual specificity protein phosphatase 6 (Homo sapiens), sequence (Q16828 whole entry, looked up): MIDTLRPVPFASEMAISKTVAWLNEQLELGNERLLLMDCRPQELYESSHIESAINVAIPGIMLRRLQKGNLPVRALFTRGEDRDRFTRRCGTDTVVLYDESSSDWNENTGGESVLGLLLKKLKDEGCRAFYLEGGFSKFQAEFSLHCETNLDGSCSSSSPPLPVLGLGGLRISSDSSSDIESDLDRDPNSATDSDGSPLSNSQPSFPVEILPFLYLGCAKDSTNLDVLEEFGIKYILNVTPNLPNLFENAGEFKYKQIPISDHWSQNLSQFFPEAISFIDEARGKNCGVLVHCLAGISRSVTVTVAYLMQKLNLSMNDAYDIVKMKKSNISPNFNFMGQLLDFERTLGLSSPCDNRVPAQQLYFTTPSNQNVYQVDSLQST

In the case of `O=C(O)c1cc(=O)cc(C(=O)O)[nH]1`, the cell count in [1] amounted to 482. The inhibition was 1.8% (inactive) in experiment [1]; -58.7% (inactive) in experiment [3]; 3.81% (inactive) in experiment [7]; 13.7% (inactive) in [8]; 20.1% (inactive) in [9]. Also, the inhibition of aggregation in experiment [2] is 0.2% (inactive). Besides, the figures for the nuclei count in experiment [2] and in experiment [3] were 98% and 188%, respectively. Further, the results for the fluorescence slope in experiment [4] and in experiment [6] were -0.603 (inactive) and 0.00559 (inactive), respectively. In [5], the NADPH fluorescence slope was -2e-06 (inactive).

Consider `COC(=O)c1cc(=O)n2c(-c3ccc(OC)cc3)csc2n1`, for which the cell count in [1] turned out to be 468. The inhibition in experiment [1] is -6.9% (inactive); in [3], -46.8% (inactive); in experiment [11], 1.98% (inactive); in experiment [7] it was -2.61% (inactive); in [8] it was 18.2% (inactive); in experiment [9] it was 19.9% (inactive). For the same compound, the inhibition of aggregation in experiment [2] is 8.7% (inactive). In addition, the nuclei count in experiment [2] is 104%; in [3], 133%. Besides, the figures for the z-score in experiment [10] (setting [14]), in experiment [10] (setting [15]) and in experiment [10] (setting [16]) were -0.555, 0.15 and -1.12, respectively. Also, the fluorescence slope in experiment [4] was -0.383 (inactive); in experiment [6], 0.00743 (inactive). The NADPH fluorescence slope in [5] was -3.1e-05 (inactive). The compound was classed as inactive in [12].

For the compound `CC[C@H]1OC(=O)C[C@@H](O)[C@H](C)[C@@H](O[C@@H]2O[C@H](C)C[C@H](N(C)C)[C@H]2O)[C@@H](CC=O)C[C@@H](C)C(=O)C=C[C@]2(C)O[C@H]2[C@@H]1C`, in [1], the cell count worked out at 610. Besides, the inhibition in experiment [1] was -3.7% (inactive); in [3], -120% (inactive); in [11], 7.39% (inactive); in experiment [7], 59.9% (active); in experiment [8] it was 6.6% (inactive); in [9], 61.9% (active). In addition, the nuclei count in experiment [3] was 116%. Also, the z-score in [10] (setting [14]) was 0.794; in experiment [10] (setting [15]) it was -0.225; in experiment [10] (setting [16]), -0.416. Further, the fluorescence slope in [4] was -0.498 (inactive). Besides, the NADPH fluorescence slope in experiment [5] is -2.6e-05 (inactive). Besides, the slope in [13] was 0.00472 (inactive). Moreover, the outcome in experiment [12] was inactive.

Turning to `Cc1ccc(C2C3CN(C(C)C)CC=C3C(C#N)=C(N)C2(C#N)C#N)cc1` (stereo unspecified), in experiment [1], the cell count was found to be 620. Also, the inhibition is 0.1% (inactive) in [1]; -85.5% (inactive) in experiment [3]; 70.4% (inactive) in experiment [11]; 8.92% (inactive) in experiment [7]; 22.9% (inactive) in [8]; 22.3% (inactive) in experiment [9]. Further, the nuclei count in [2] was 99.1%; in experiment [3] it was 145%. Further, the z-score in experiment [10] (setting [14]) came to 1.72; in experiment [10] (setting [15]), 2.35; in experiment [10] (setting [16]), 0.446. The fluorescence slope in experiment [4] was -0.33 (inactive). In experiment [5], the NADPH fluorescence slope was -1.4e-05 (inactive). Further, the slope in experiment [13] was -0.00688 (active). Further, the call in [12] was inactive.

With `Cn1c(Cl)cnc1C1CC(=O)c2cc(Cl)ccc2O1` (stereo unspecified), the cell count in experiment [1] was 637. Besides, the inhibition in experiment [1] is -11.8% (inactive); in experiment [3], -161% (inactive); in experiment [11], 15.9% (inactive); in [7], -12.2% (inactive); in experiment [8] it was 16.5% (inactive); in experiment [9], 35% (inactive). The nuclei count in experiment [2] amounted to 0.8%; in experiment [3], 112%. Besides, the z-score in experiment [10] (setting [14]) was -0.672; in experiment [10] (setting [15]), -0.603; in [10] (setting [16]) it was -2.4. Besides, the fluorescence slope in experiment [4] was -0.562 (inactive). Also, in experiment [5], the NADPH fluorescence slope is -8.8e-06 (inactive). For the same compound, the slope in [13] was 0.00554 (inactive). In addition, the call in experiment [12] was inactive.

As to `Cc1cc2c(c(=O)o1)C(Cc1ccccc1)C(C#N)=C(N)O2` (stereo unspecified), the cell count in experiment [1] is 706. The inhibition in experiment [1] is -3.3% (inactive); in experiment [3] it was -45.5% (inactive); in experiment [11], 9.61% (inactive); in [7], 9.12% (inactive); in experiment [8], 13.9% (inactive); in experiment [9], 19% (inactive). In experiment [2], the inhibition of aggregation is -2.1% (inactive). Also, the nuclei count in experiment [2] worked out at 80.9%; in experiment [3], 126%. Moreover, the z-score in experiment [10] (setting [14]) was -1.29; in experiment [10] (setting [15]), 0.225; in experiment [10] (setting [16]), 1.32. In addition, the fluorescence slope in experiment [4] is -0.44 (inactive); in experiment [6], 0.00523 (inactive). In [5], the NADPH fluorescence slope is -4.7e-05 (inactive). In [12], the outcome was inactive.

With `Clc1ccc2c(c1)C(N1CCNCC1)=Nc1ccccc1O2`, the cell count in experiment [1] is 676. The inhibition in experiment [1] is -0.2% (inactive); in experiment [3] it was -61.7% (inactive); in [11] it was -7.45% (inactive); in experiment [7], -13.2% (inactive) and 2.47% (inactive); in experiment [8], 1.94% (inactive); in experiment [9] it was 23.6% (inactive). Moreover, the inhibition of aggregation in experiment [2] is 16.3% (inactive). Besides, the values for the nuclei count in experiment [2] and in experiment [3] were 73.5% and 119%, respectively. For the same compound, the z-score is -1.22 in experiment [10] (setting [14]), -0.679 in experiment [10] (setting [15]) and 1.28 in [10] (setting [16]). Besides, the fluorescence slope in experiment [4] is -0.471 (inactive). In addition, the NADPH fluorescence slope in experiment [5] was -7.1e-06 (inactive). The outcome in [12] is “inactive; toxic”.

Take `CCCC(=O)Nc1ccc(OCC(O)CNC(C)C)c(C(C)=O)c1` (stereo unspecified): in experiment [1], the cell count was 693. Further, the inhibition in [1] was -4.7% (inactive); in experiment [3], -70.6% (inactive); in experiment [11], 11.3% (inactive); in [7] it was -6.41% (inactive); in experiment [8], 8.12% (inactive); in [9] it was 27.1% (inactive). Moreover, the nuclei count in [3] is 120%. Further, the results for the z-score in experiment [10] (setting [14]), in experiment [10] (setting [15]) and in experiment [10] (setting [16]) were -1.73, -0.994 and 0.31, respectively. The fluorescence slope in experiment [4] is -0.492 (inactive). Besides, the NADPH fluorescence slope in experiment [5] was 3e-05 (inactive). Besides, the slope in experiment [13] was 0.00505 (inactive). Besides, in experiment [12], the outcome was inactive.

As to `CCC(NC(=O)Nc1cc(OC)c(OC)c(OC)c1)(C(F)(F)F)C(F)(F)F`, the cell count in [1] amounted to 545. For the same compound, the inhibition is 3.4% (inactive) in [1]; -82.9% (inactive) in experiment [3]; 1.9e-07% (inactive) in experiment [11]; 8.7% (inactive) in [7]; 20% (inactive) in experiment [8]; 24.9% (inactive) in experiment [9]. Besides, the inhibition of aggregation in experiment [2] was 15.8% (inactive). The nuclei count came out at 97.5% in experiment [2] and 141% in [3]. The figures for the z-score in experiment [10] (setting [14]), in experiment [10] (setting [15]) and in [10] (setting [16]) were -0.0203, 1.89 and 0.038, respectively. The fluorescence slope in [4] is -0.48 (inactive); in [6] it was 0.00495 (inactive). Moreover, in experiment [5], the NADPH fluorescence slope is -4e-05 (inactive). Besides, the call in [12] was inactive.

With `CCn1nc(C(=O)O)c(=O)c2cc3c(cc21)OCO3`, in experiment [1], the cell count came to 692. Also, the inhibition is -0.9% (inactive) in experiment [1]; -72.8% (inactive) in [3]; 1.48% (inactive) in [11]; -5.01% (inactive) and 17.9% (inactive) in experiment [7]; 8.87% (inactive) in [8]; 30.3% (inactive) in [9]. In experiment [3], this compound gave a nuclei count of 125%. The z-score in [10] (setting [14]) is 0.431; in [10] (setting [15]) it was 0.329; in [10] (setting [16]) it was -0.702. In experiment [4], the fluorescence slope is -0.476 (inactive). Also, the NADPH fluorescence slope in experiment [5] is -5.5e-05 (inactive). In [13], the slope was 0.00573 (inactive). Moreover, the outcome in experiment [12] was inactive.
